Screening data (PubChem)
D2 ag-1: human D2 receptor agonism in beta-arrestin assay; DiscoveRx PathHunter D2 beta-arrestin, luminescence, 90 min; 100% = 57 uM dopamine signal; P14416; AID 624465; hit rate 0.084% among 360,000; activation, % (no concentration beside the values); in the data active means activation above about 40%; inconclusive means between about 15% and that limit
Target sequence (P14416 whole entry, looked up): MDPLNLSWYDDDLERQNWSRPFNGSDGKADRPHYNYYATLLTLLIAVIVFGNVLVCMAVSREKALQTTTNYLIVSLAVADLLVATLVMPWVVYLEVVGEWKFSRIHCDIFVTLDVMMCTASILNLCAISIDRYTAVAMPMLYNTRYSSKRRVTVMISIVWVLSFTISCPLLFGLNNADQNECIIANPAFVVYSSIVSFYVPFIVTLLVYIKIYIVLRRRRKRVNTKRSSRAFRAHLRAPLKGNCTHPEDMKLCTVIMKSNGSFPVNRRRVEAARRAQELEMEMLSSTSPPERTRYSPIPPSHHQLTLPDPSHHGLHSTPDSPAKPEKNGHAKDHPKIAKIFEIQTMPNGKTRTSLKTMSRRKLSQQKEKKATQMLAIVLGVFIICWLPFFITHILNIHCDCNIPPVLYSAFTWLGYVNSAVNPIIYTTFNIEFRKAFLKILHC
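Agonist mode: compounds alone added to overnight-plated D2 PathHunter cells for 90 min at 37 C, with 57 uM final dopamine (EC100) defining full response. Beta-arrestin recruitment detected by chemiluminescent reagent, read after 1 h at ambient temperature.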
D2 PAM-1: D2 dopamine receptor (human) potentiation; HEK293 T-REx D2, calcium flux, EC20 dopamine potentiation; potentiation, % at 10 µM; AID 485347; hit rate 0.34% among 340,000;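 active means potentiation over 3 SD above the plate norm, cut at about 30% in these data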; further: 0% is about no effect
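Potentiation of an EC20 dopamine calcium response is measured in a force-coupled, tetracycline-inducible Hek293 Trex D2 line. Compound-only kinetic reads over 180 s flag agonists before dopamine addition.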
D2 PAM-2: human D2 receptor positive allosteric modulation. hit rate 0.23% among 360,000. DiscoveRx D2 beta-arrestin cells, luminescence, 90 min; 100% = 57 uM dopamine signal. P14416. potentiation, % (test concentration not listed); in the data active means potentiation above about 50%; inconclusive means mostly about 30% to 49%
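PathHunter beta-arrestin assay in DiscoveRx D2 cells. Compounds were added with an EC20 of dopamine (50 nM final) for 90 min at 37 deg C. Luminescence was read 1 h after detection reagent, with 57 uM dopamine as the EC100 control.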
LDHA inh: LDHA (human) enzyme inhibition. AID 1347041. hit rate 0.15% among 480,000. purified LDHA, NADH/diaphorase-resazurin fluorescence; active compounds read low. P00338. activity change, % (values are at about 110 or 230 µM); in the data active means activity change below about -30%; inconclusive means mostly about -25% to -30%;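 further: plate controls were DMSO wells for no effect and wells without enzyme for full effect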
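Resorufin fluorescence (ex540/em590), read at 0 and 20 min after diaphorase/resazurin addition, reports the NADH left after a 5 min room-temperature reaction of 2 nM human LDH5 with 0.06 mM NADH and 0.2 mM pyruvate.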
D2 ag-2: agonists of human D2 dopamine receptor; P14416; HEK293 T-REx D2 cells, calcium flux agonist mode; activation, % at 2 µM; hit rate 0.53% among 340,000; AID 485358;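 active means activation over 3 SD above normal in the single-dose calcium agonist read, cut at about 30% in these data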; further: 0% is about no effect
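HEK293 Trex D2 cells, tetracycline-induced, o/n 30 C 5% CO2; no-wash Ca dye, RT 30–90 min; 10-cycle baseline, 23 nl cpd added, kinetic Ca read 180 s; agonist hits = positive Ca response.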
D2 antag: antagonists of human D2 dopamine receptor; P14416; HEK293 TREx D2 cells, calcium flux, dopamine EC80; inhibition, % at 10 µM; hit rate 2% among 340,000; in the data active means inhibition above about 30%; inactive means below that, where a call was filed; further: 0% is about no effect
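Cells plated overnight at 30 C with tetracycline; no-wash calcium dye, 30–90 min RT; 10 s baseline; compound pinned; 180 s read; EC80 dopamine added; another 180 s read.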
* = called active by the depositor; ? = inconclusive; nt = no result given. Rows were chosen to be rich in hits. Some 2.1% of all compounds tested hit in one or more screens of this group.

SMILES	D2 ag-1	D2 PAM-1	D2 PAM-2	LDHA inh	D2 ag-2	D2 antag
C=C(CS(=O)(=O)c1ccc(C)cc1)S(=O)(=O)c1ccc(C)cc1	nt	nt	nt	-12	nt	nt
CS(=O)(=O)c1nc(S(=O)(=O)c2ccc(Cl)cc2)c(NCc2ccccn2)s1	-6	30*	0	-7	-1	1
CC(C)(C)c1nn(-c2ccccc2)c2[nH]c(=O)c(C=O)cc12	-11	1	-22	-1	-2	39*
CCOc1ccc2cc(S(=O)(=O)n3ccnc3C)ccc2c1	-3	37*	-4	-1	0	-5
Cc1ccc(NC(=O)c2cccs2)cc1NC(=O)c1cccnc1	-1	nt	77*	0	nt	nt
Clc1ccc(N=c2ssnc2Cl)nc1	-1	-8	103*	-1	1	-5
Cc1noc(C)c1S(=O)(=O)N1CCN(c2ccccc2)CC1	-7	0	-7	-9	1	38*
Cc1cccc(NC(=S)NCC(c2ccccc2)N(C)C)c1 (stereo not drawn)	-1	nt	-12	-3	0	38*
CN(C)N1C(=O)CC(c2ccc(Cl)cc2Cl)C2=C1CC(C)(C)CC2=O (stereo not drawn)	nt	nt	nt	0	nt	nt
CC(C)=N/N=c1\scc(C)n1Cc1ccco1	2	8	7	1	1	40*
O=C(OCCN1C(=O)c2cccc3c(N4CCOCC4)ccc(c23)C1=O)c1cc(Cl)cc(Cl)c1	nt	-2	nt	nt	48*	3
O=C(O)c1ccc(NC(=O)C2C3CCC(C3)C2C(=O)O)cc1 (stereo not drawn)	-2	1	4	1	0	-8
CCN(CC(=O)Nc1c(F)cccc1F)C(=O)Cc1csc(-c2ccccc2)n1	-5	-5	-7	-7	-1	35*
O=C(N/N=C/c1cccc(Oc2ccc([N+](=O)[O-])cc2[N+](=O)[O-])c1)c1cncc(Br)c1	7	23	85*	-21	-1	5
CCN1CCN(CCNC(=O)c2ccc3c(c2)N(Cc2ccc(F)cc2)C(=O)c2ccccc2S3=O)CC1 (stereo not drawn)	-2	-20	-40	-1	1	55*
COc1ccc(-c2nn3c(CN4CCOCC4)nnc3s2)c(OC)c1	nt	nt	nt	-6	nt	nt
CCOc1ccc(CC(=N)C2=C(O)CC(C)(C)CC2=O)cc1OCC	-4	3	-5	-4	1	-16
Cc1cc(C)c(NC(=O)CCNC(=O)Cc2ccccc2)c(C)c1	nt	nt	nt	-3	nt	nt
COC(=O)CNC(=O)c1cc(-c2ccco2)nc2ccccc12	nt	nt	nt	5	nt	nt
COCCN(CC(=O)Nc1cccc(C)c1C)C(=O)c1ccc2ccccc2n1	-2	7	-8	-3	0	25
Cc1csc2c(NC3CCN(Cc4ccccc4)CC3)ncnc12	-1	-24	-4	-7	-1	89*
COc1ccc(C(CNC(=O)c2oc3ccccc3c2C)N2CCCCC2)cc1 (stereo not drawn)	nt	-14	nt	0	nt	nt
CC(O)CNCCCOc1cccc(Oc2ccccc2)c1 (stereo not drawn)	-5	2	-9	-17	0	-3
CC(SC1CCCCC1)C(=O)Nc1cccc(C#N)c1 (stereo not drawn)	nt	nt	nt	-24	nt	nt
Cc1sc(NC(=O)c2cccs2)nc1-c1ccccc1	-3	0	-4	-1	0	-13
SMILES	D2 ag-1	D2 PAM-1	D2 PAM-2	LDHA inh	D2 ag-2	D2 antag
COc1cccc(/C=N/N2C(=O)CSC2=S)c1O	5	-2	-2	-8	0	10
CN(C)/N=C/c1c(O)ccc2ccccc12	0	-3	5	16	1	12
Cc1c(NC(=O)COc2cccc(F)c2)c(=O)n(-c2ccccc2)n1C	1	-4	16	-4	1	10
COC(=O)CN1C(=O)C(C)(C)Oc2ccc(C(=O)Nc3ccccc3F)cc21	3	31*	-3	-3	-1	18
CC(C)(C)c1cc(OC(=O)c2ccncc2)ccc1O	9	0	69*	19	nt	nt
OCC(CO)(CO)N=Cc1c(O)ccc2ccccc12	8	-7	50*	40	0	-10
COC(=O)CCN1CCC(c2cc(-c3cccc(C(F)(F)F)c3)n[nH]2)CC1	-3	-9	-10	-4	1	-27
C=CCn1c(COc2ccc(F)cc2)nnc1SC(C)C(=O)NCC1CCCO1 (stereo not drawn)	-4	-13	-7	-4	0	61*
Cc1cc(NC(=O)C(C)Sc2nc(-c3cccs3)nc3ccccc23)no1 (stereo not drawn)	0	32*	-9	-4	1	10
N/C(=N\OC(=O)c1ccc2c(c1)OCO2)c1cccc(Br)c1	?	-4	106*	-5	0	-2
O=[N+]([O-])c1cccc(NC(=S)NCCc2ccccc2)c1	-6	7	-32	-5	-1	80*
CCc1ccc(-c2cc(C)no2)cc1S(=O)(=O)N1CCN(c2ccc(F)cc2)CC1	-1	-9	-13	1	1	36*
Cc1cccc2[nH]cc(C3=CCN(C(=O)CCc4ccccc4)CC3)c12	nt	nt	nt	12	nt	nt
C=CCOC(=O)C1=C(C)OC(N)=C(C#N)C1c1c(C)nn(-c2ccccc2)c1Cl (stereo not drawn)	0	-10	-14	-5	0	44*
Cc1ccc(S(=O)(=O)/N=C2/NC(=O)/C(=C/c3cc([N+](=O)[O-])ccc3O)S2)cc1	-11	-1	-28	-51*	-1	0
COc1ccc(-n2c(SCC(=O)Nc3ccccc3)nc(O)cc2=O)cc1	1	0	11	-7	0	5
COc1ccc(/C=C/C(=O)Nc2ccccc2C(F)(F)F)cc1	-1	4	-10	1	-1	5
COc1cccc2cc(C(=O)NCc3nc(-c4ccccc4)no3)oc12	nt	nt	nt	2	nt	nt
CCc1ccc(OCC(=O)N/N=C(\C)c2ccc(O)cc2O)cc1	-4	-13	-7	4	0	45*
COC(=O)C1Sc2[nH]c(=O)sc2C2c3ccccc3OC(=O)C12 (stereo not drawn)	2	23	-9	0	0	-5
O=C(NC1CCCC1)c1cccc(Cl)c1	-2	10	-4	-7	-1	14
O=c1[nH]c(NCCCO)nc2c1C1(CCCC1)Cc1ccccc1-2	1	-11	-19	10	1	17
Cc1ccc(NCC(=O)N/N=C/c2ccncc2)cc1	-1	4	-2	-2	-2	49*
Cc1ccc2c(CN3CCN(c4ccccn4)CC3)cc(=O)oc2c1C	nt	nt	nt	-7	nt	nt
COc1ccc(NC(=O)CN2CCN(Cc3ccccc3)CC2)cc1	-4	6	-8	-5	-2	-3
O=C(Nc1ccc(Br)cc1)c1ccc2ncsc2c1	1	-27	-13	-3	0	36*
CCOc1ccc(C2/C(=C(/O)c3ccc(Cl)cc3)C(=O)C(=O)N2CCCN(C)C)cc1OC (stereo not drawn)	nt	5	nt	nt	0	45*
